This is a sample that favours compounds with a hit; in the whole collection about 1.9% have one here.
ATG4B inh = ATG4B (human) cysteine protease inhibition | Q9Y4P1 | ATG4B cleavage of LC3-PLA2, NBD-HPC fluorescence, 1 h | inhibition, % at 8.33 µM | actives 0.51% (n = 340,000) | AID 504462; in the data active = inhibition above about 40%
PP1 counter = PP1-alpha (human) inhibition in PP5 counter-screen | P62136 | purified PP1alpha, OMFP fluorescence | inhibition, % at 6.7 µM | actives 0.9% (n = 320,000) | AID 2235;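 active = inhibition above the mean inhibition of all tested compounds plus 3 SD, computed separately for each screening campaign, cut at about 15% in these data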
Target sequence (P62136 whole entry, looked up): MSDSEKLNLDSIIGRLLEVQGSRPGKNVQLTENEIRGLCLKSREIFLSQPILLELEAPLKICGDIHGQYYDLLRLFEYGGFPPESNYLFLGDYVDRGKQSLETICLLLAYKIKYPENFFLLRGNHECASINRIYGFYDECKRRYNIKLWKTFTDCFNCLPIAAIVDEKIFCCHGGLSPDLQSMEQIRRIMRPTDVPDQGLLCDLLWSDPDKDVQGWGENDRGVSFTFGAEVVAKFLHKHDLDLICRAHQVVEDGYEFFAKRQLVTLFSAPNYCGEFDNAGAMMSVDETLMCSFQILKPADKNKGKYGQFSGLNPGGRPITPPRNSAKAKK
Cardio protect = protects H9c2 cardiomyocytes from peroxide injury. H2O2 injury protection, ATPLite, 2 h. protection from H2O2 cell death, % at 20 µM. actives 0.63% (n = 360,000). AID 588492;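 active = compounds giving at least 50% protection of heart cells from peroxide-induced death in the single-dose screen, raw or plate-pattern-corrected value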;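 note: 0% = DMSO wells with peroxide and 100% = DMSO wells without peroxide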
PP5 primary = inhibitors of human protein phosphatase 5 (PP5) | P53041 | purified PP5c, OMFP substrate fluorescence | inhibition, % at 6.7 µM | actives 0.18% (n = 320,000) | AID 1987;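 active = inhibition above the campaign's mean inhibition across all tested compounds plus 3 SD, cut at about 9.5% in these data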;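 note: 0% = DMSO only and 100% = 100 µM cantharidin control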
ATG4B confirm = confirmation of human ATG4B inhibitors. ATG4B protease fluorescent substrate cleavage assay. inhibition, % at 8.33 µM. actives 92% (n = 320). shares compounds with ATG4B inh; in the data active = inhibition above about 39%
PLA2 ctr = PLA2 (human) inhibition in ATG4B counter-screen. shares compounds with ATG4B inh. purified PLA2, NBD-C6-HPC fluorescence, 45 min. inhibition, % at 8.33 µM. actives 66% (n = 1,600); in the data active = inhibition above about 50%
Target sequence (P04054 whole entry, looked up): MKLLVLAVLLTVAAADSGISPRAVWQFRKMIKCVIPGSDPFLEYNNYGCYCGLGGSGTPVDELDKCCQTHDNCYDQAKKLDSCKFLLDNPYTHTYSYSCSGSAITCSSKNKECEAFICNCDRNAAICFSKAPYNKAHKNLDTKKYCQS
* marks the source's active call; other numbers are inactive results; · = not tested or not shown.

SMILES | ATG4B inh | PP1 counter | Cardio protect | PP5 primary | PLA2 ctr | others
Cc1cc(C)c2sc(N(CCCN(C)C)C(=O)c3ccc(S(=O)(=O)N(C)Cc4ccccc4)cc3)nc2c1 | 41.7* | 10.0 | -21.7 | 2.4 | 49.4
CC(C(=O)Nc1ccc(F)c(F)c1F)N(C)Cc1cccs1 (centres undefined) | -1.9 | 0.6 | -2.2 | -1.2 | ·
N#Cc1c(-c2ccc(F)cc2)cc(-c2cccnc2)nc1N | -7.5 | -0.3 | -10.9 | 2.7 | ·
Cc1ccc(N2CC(C(=O)NC3CCC(C)CC3)CC2=O)cc1 (centres undefined) | 6.6 | -1.2 | -1.2 | 4.5 | ·
COc1cc(OC)cc(-c2nc3ccccc3c(=O)n2OC(=O)c2ccc(C)c(C)c2)c1 | 56.5* | -1.6 | -7.8 | 3.1 | 23.1 | ATG4B confirm=51.0*
O=C(OC1CCc2ccccc2C1=O)c1ccccc1O (centres undefined) | 76.5* | -0.4 | -30.2 | 2.0 | 78.7*
CCN(CC)c1ccc(C(=C2C=CC(=[N+](CC)CC)C=C2)c2ccc(N(CC)CC)cc2)cc1 | 57.7* | · | -26.8 | · | 51.8*
Cc1ccc(NC(=O)CSc2ccccc2)cc1S(=O)(=O)N1CCCCC1 | -1.3 | -0.1 | -16.4 | 4.5 | ·
Cc1cccc(Cc2cnc(NC(=O)c3ccc(C)o3)s2)c1 | 47.2* | 2.9 | -6.1 | 4.6 | 62.8*
CC(=O)c1c(C)[nH]c(C(=O)NCCc2c[nH]c3ccccc23)c1C | -2.7 | -2.5 | -1.6 | -1.6 | ·
NC(=O)COC(=O)c1c2c(nc3ccccc13)CCC2 | -9.2 | 1.0 | -1.0 | 0.4 | ·
COc1ccc2nc(N3CCCCC3)c(/C=C3\SC(=S)NC3=O)cc2c1 | 77.2* | -1.4 | -19.2 | 5.1 | 31.9 | ATG4B confirm=20.6
CC1/C(=N/O)CC(c2ccccc2)N(C)C1c1ccccc1 (centres undefined) | 56.8* | -1.4 | -4.5 | 4.8 | 48.2
COc1ccc(CN2CC(=O)N(c3ccc(C)cc3)C2=S)cc1OC | 9.8 | 6.1 | -1.0 | 1.8 | ·
O=C(Nc1cccc2ccccc12)/C(=C/c1cccc([N+](=O)[O-])c1)NC(=O)c1cccs1 | -10.4 | 2.3 | 2.3 | -0.5 | ·
COc1ccc2c(-c3ccccc3)cc(SCC(N)=O)nc2c1 | 57.9* | -3.4 | -1.6 | 3.3 | 57.4*
Cc1ccccc1S(=O)(=O)N1[C@@H](c2ccc(Br)cc2)C(C(=O)O)=CC[C@H]1c1ccc(Cl)cc1 | 43.2* | · | -6.6 | · | 46.8 | ATG4B confirm=46.3*
Cc1ccc(C)c(N2CCN(C(=O)CCn3c(=S)[nH]c4cc5c(cc4c3=O)OCO5)CC2)c1 | 51.5* | 1.2 | -2.0 | 0.7 | 50.4*
O=C(CCc1nc(-c2cccs2)no1)NCc1ccc(F)cc1Cl | 43.0* | -3.0 | -13.3 | -0.6 | 53.9*
CC1CCCN(C(=O)Cc2cccc3ccccc23)C1 (centres undefined) | -6.7 | -4.7 | -0.4 | 1.2 | ·
Cc1cc(S(=O)(=O)Nc2noc3ccccc23)ccc1F | -3.2 | -9.4 | 2.7 | 0.0 | ·
Cc1ccccc1/C=N/Nc1ccnc2cc(Cl)ccc12 | 48.5* | 4.5 | -30.8 | 1.6 | 39.2 | ATG4B confirm=64.9*
CCCCn1nc(C(=O)N(C)CC(=O)Nc2ccc(F)c(F)c2F)ccc1=O | -1.3 | · | 4.7 | · | ·
O=C(OCc1ccc(O)cc1)c1c(-c2ccsc2)oc2ccc(N3CCOCC3)cc12 | -12.5 | -1.0 | 18.2 | 0.5 | ·
CCc1cccc(C)c1NC(=O)C1CCN(c2nn3c(=O)cc(C)nc3s2)CC1 | -6.6 | -4.3 | -3.2 | -0.4 | ·
SMILES | ATG4B inh | PP1 counter | Cardio protect | PP5 primary | PLA2 ctr | others
O=C(CCNC(=O)N1CC(=O)Nc2ccccc21)Nc1ccc(Br)cc1F | 6.6 | -2.1 | -0.3 | 1.6 | ·
CCc1ccc(Nc2n[n+](-c3ccccc3)c(-c3ccc(SC)cc3)s2)cc1 | 8.3 | 6.9 | -18.7 | -1.0 | ·
COc1cccc(CNc2cc(CSc3ccc(Cl)cc3)nc(C)n2)c1 | 54.5* | 5.3 | -4.4 | 5.9 | 63.4*
C/C(=C/CCC(C)[C@H]1CC[C@@]2(C)C3=C(CC[C@]12C)[C@@]1(C)CCC(=O)C(C)(C)[C@@H]1CC3)C(=O)O (some centres undefined) | 46.0* | -1.7 | -1.2 | 0.1 | 29.2 | ATG4B confirm=79.0*
Cc1cccc(N2C(=O)CN(Cc3cccs3)C2=S)c1 | 52.0* | 4.4 | -12.1 | 1.7 | 73.8*
COc1cc(Cl)c(C)cc1N1C(=O)CN(Cc2ccccc2)C1=S | 52.3* | 4.5 | -1.4 | 0.4 | 68.5*
S=C(NCCc1ccccc1)NCc1cccc(Cl)c1 | 84.2* | 4.6 | -5.4 | 3.5 | 90.1*
Cc1cccc(N2CCN(C(=S)NCc3ccco3)CC2)c1C | 45.9* | 0.3 | 2.2 | 4.7 | 4.0
CCCCCCCC[n+]1cccc(C(=O)N(CC)CC)c1 | -13.1 | -2.0 | -1.8 | -1.5 | ·
COc1ccccc1OCCC(=O)OCC(=O)Nc1ccc2c(c1)OCO2 | 8.2 | · | -13.2 | · | ·
O=C(CCSCc1cccc(Cl)c1)NCCc1ccc(Cl)cc1 | 43.6* | 0.1 | -11.1 | 4.0 | 15.6
CCCCCCCCCn1c2c(c(=N)c3c1CCC3)CCCC2 | 9.4 | · | -21.6 | · | ·
CC(=O)Nc1ccc(NC(=O)Nc2ccc3c(c2)N(C)C(=O)CS3)cc1 | -14.9 | -3.8 | 0.9 | 1.5 | ·
CCc1nc(SCC(=O)N2CC(=O)Nc3ccccc32)c2c(C)c(C)sc2n1 | 71.0* | -0.4 | 6.1 | 3.8 | 76.9*
COCCn1c(=NC(=O)c2cc(-c3cccs3)nc3ccccc23)sc2cc(S(N)(=O)=O)ccc21 | -4.0 | 13.9 | 41.5 | 1.8 | ·
CCN(CC(=O)NCc1cccs1)C(=O)COc1ccc(C(C)=O)cc1 | -27.0 | -1.1 | 5.6 | 3.4 | ·
COc1ccccc1OCC(=O)Nc1cc(S(=O)(=O)N2CCCCC2)ccc1N1CCCCC1 | 41.8* | 7.7 | -7.5 | 2.2 | 0.6
Cc1ccc(-n2c(SCC(=O)NNC(=S)Nc3ccccc3)nc3ccccc3c2=O)cc1 | 78.4* | -1.0 | 4.5 | 0.5 | 82.0*
CN1CC(=O)N(CC(=O)Nc2ccc(N3CCOCC3)cc2)C1=O | 0.6 | -4.0 | -8.8 | 0.3 | ·
Cc1sc(NC(=O)c2c(F)cccc2F)nc1-c1ccccc1 | 53.4* | 2.6 | -6.9 | 5.3 | 66.8*
Cc1cccc(N2C(=O)CN(Cc3ccccc3)C2=S)c1 | 48.6* | -0.7 | -0.7 | 2.6 | 62.9*
N=c1c2c(-c3ccccc3)c(-c3ccccc3)n(Cc3ccco3)c2ncn1CCCN1CCOCC1 | -2.6 | -3.5 | -15.5 | 3.2 | ·
S=C(NCc1cccc(Cl)c1)NC1CCCCC1 | 59.2* | -0.7 | -12.1 | -1.1 | 64.0*
COc1cc(-c2nc3ccccc3c(=O)n2N)cc(OC)c1OC | 3.0 | 0.6 | 7.4 | 0.1 | ·
COc1ccc(/C=C/C(=O)Nc2ccc(N3CCOCC3)cc2)cc1 | -2.2 | -2.7 | -0.8 | 4.6 | ·
C=CCc1ccccc1OCC(=O)NNC(=S)NCc1ccccc1 | 68.7* | 3.2 | -3.3 | 3.7 | 68.8*
Cc1sc2nc(C3CCCCC3)nc(SCC(=O)N3CC(=O)Nc4ccccc43)c2c1C | 94.3* | -6.6 | 3.8 | 0.7 | 34.8 | ATG4B confirm=25.7*
COc1ccc(NC2CCCN(C(=O)c3ccc(C(C)=O)s3)C2)cc1 (centres undefined) | 10.8 | -0.6 | 5.4 | 0.0 | ·

Assay outcomes (PubChem)
